Reference: ChEMBL document CHEMBL4513158, “CO-ADD screening of RKDF (India) compounds”
Results with a measured potency or affinity are listed apart.

What was measured:
Klebsiella pneumoniae = settings: Concentration 32 ug.mL-1; ASSAY_TEST Inhibition of Bacterial Growth; detection method Absorption (OD600); MEDIA CAMHB; plate type 384well; NBS; CORNING #3640; time 18 hr
Candida albicans = settings: 32 ug/mL
Cryptococcus neoformans = settings: Concentration 32 ug.mL-1; ASSAY_TEST Inhibition of Fungal Growth; detection method Resazurin; Absorption (OD600-OD570); plate type 384well; NBS; CORNING #3640

| SMILES | Inhibition (Klebsiella pneumoniae) | Inhibition (Candida albicans) | Inhibition (Cryptococcus neoformans) |
| --- | --- | --- | --- |
| CN(C)C(=N)NC(=N)N.Cl [METFORMIN HYDROCHLORIDE] | 14.76% | 99% | 90.72% |
| C=C[C@H]1[C@H](O[C@@H]2O[C@H](CO)[C@@H](O)[C@H](O)[C@H]2O)OC=C2C(=O)OCC[C@]21O [SWERTIAMARIN] | 13.48% | 14.2% | 102.17% |
